For six molecules, outcome and AC50 results are on record in PubChem BioAssay (EPA / NIEHS).

Results filed as inconclusive are left out. Activity calls are given as the source filed them. How the source made its calls, unless noted: active means hit-call score of the fitted dose curve at least 0.9, where 1 is the maximum; inactive means score below 0.9.

Test [1] can be described thus: ATG_TAL_CIS: Attagene CIS-FACTORIAL HepG2 Assay for human TAL Basal Promoter (AID 2282966).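 Further: background control endpoint measuring basal TAL promoter reporter mRNA not a specific factor.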 The note with it: HepG2 Attagene cis-factorial TAL promoter reporter; actives raise or lower the signal. The procedure, abridged: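 Steps: transfect HepG2 with multiple reporter transcription units; dose 24 h; isolate RNA, reverse-transcribe, PCR-amplify, label with 6-FAM, digest with HpaI; resolve by capillary electrophoresis. Bidirectional fitting against DMSO baseline.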

Test [2] can be described thus: ATG_TGFb_CIS: Attagene CIS-FACTORIAL HepG2 Assay for human Transforming Growth Factor (TGF) (AID 2282967). Particulars: HepG2 Attagene CIS TGFb reporter, mRNA transcription; actives raise or lower the signal. Put shortly:
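After a 24-hour incubation with compound, transfected HepG2 cells were lysed for RNA; reporter cDNA was amplified, fluorescently end-labeled and separated by CE. DMSO served as baseline for bidirectional fits.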

A short description of test [3]: ATG_VDRE_CIS: Attagene CIS-FACTORIAL HepG2 Assay for human Vitamin D Receptor Element (VDRE) (AID 2282968). Particulars: HepG2 VDRE cis-reporter transcription, actives raise or lower the signal. The procedure, abridged: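 Reporter mRNA induction, quantified by capillary electrophoresis of fluorescently labelled RT-PCR products, was read 24 h after dosing HepG2 cells carrying transiently transfected cis-regulated reporter units; gain or loss relative to DMSO.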

The target of test [4] is Steroid hormone receptor ERR1 (Homo sapiens) (UniProt P11474). The test can be described thus: ATG_ERRa_TRANS: Attagene TRANS-FACTORIAL HepG2 Assay for human Estrogen-Related Receptor alpha (ERRa) (AID 2282971; active means hit-call score of the fitted dose curve at least 0.9, where 1 is the maximum). The note with it: HepG2 Attagene TRANS reporter, ERRa transactivation. The procedure, abridged: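 Signal gain relative to DMSO for an ERRa-Gal4 chimeric receptor, read as reporter mRNA by RT-PCR/capillary electrophoresis. Human HepG2 liver cells, transient multiplex reporter transfection, 24 h chemical exposure.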
Sequence of Steroid hormone receptor ERR1 (Homo sapiens) (P11474 whole entry, looked up, the tested form may be a part): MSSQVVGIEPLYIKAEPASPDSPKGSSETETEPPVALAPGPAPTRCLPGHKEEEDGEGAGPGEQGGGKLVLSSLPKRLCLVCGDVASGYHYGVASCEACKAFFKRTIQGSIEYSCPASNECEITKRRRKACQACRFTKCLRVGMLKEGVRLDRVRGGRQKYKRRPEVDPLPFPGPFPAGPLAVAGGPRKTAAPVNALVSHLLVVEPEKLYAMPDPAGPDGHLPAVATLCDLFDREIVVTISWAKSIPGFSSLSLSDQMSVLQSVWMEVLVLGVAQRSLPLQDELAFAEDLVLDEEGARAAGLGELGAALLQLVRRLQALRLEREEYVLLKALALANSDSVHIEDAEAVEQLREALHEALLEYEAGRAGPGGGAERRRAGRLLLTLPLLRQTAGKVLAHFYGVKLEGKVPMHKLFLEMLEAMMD

Test [5] deals with X-box-binding protein 1 (Homo sapiens) (UniProt P17861). The test can be described thus: ATG_Xbp1_CIS: Attagene CIS-FACTORIAL HepG2 Assay for human X-box Binding Protein 1 (XBP1) (AID 2282972). Particulars: HepG2 XBP1 cis-element reporter, Attagene multiplex; actives raise or lower the signal. Put shortly:
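Fluorescence-labelled cDNA fragments from reporter transcripts, separated by capillary electrophoresis, give the signal. Source: HepG2 cells transfected with promoter-driven reporter units, harvested 24 h post-dose. DMSO served as reference for bidirectional curve fitting.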

Test [6] in a line: ATG_M_19_TRANS: Attagene TRANS-FACTORIAL HepG2 Assay for M19 Transcription Factor (Internal Marker) (AID 2282974; active means hit-call score of the fitted dose curve at least 0.9, where 1 is the maximum). The note with it: HepG2 Attagene TRANS-FACTORIAL M19 internal marker reporter. The procedure, abridged: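 HepG2 transiently transfected with GAL4-UAS multiplex reporter constructs, exposed 24 h; reporter RNA quantified by RT-PCR, 6-FAM labeling, HpaI digestion and capillary electrophoresis; internal background marker fitted upward versus DMSO.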

Test [7] is described as follows: ATG_GAL4_TRANS: Attagene TRANS-FACTORIAL HepG2 Assay for GAL4 (Internal Marker) (AID 2282976; active means hit-call score of the fitted dose curve at least 0.9, where 1 is the maximum). The note with it: HepG2 Attagene TRANS GAL4 internal marker reporter. Put shortly: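 Liver HepG2 line bearing multiplexed GAL4-UAS reporter constructs; 24 h chemical treatment. Transcripts were quantified as fluorescent fragments on capillary electrophoresis after RT-PCR and HpaI cut, with activity fitted upward from DMSO.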

In test [8] the target is Oxysterols receptor LXR-alpha (Homo sapiens) (UniProt Q13133). The test can be described thus: ATG_LXRa_TRANS: Attagene TRANS-FACTORIAL HepG2 Assay for human Liver X Receptor alpha (LXRa) (AID 2282980; active means hit-call score of the fitted dose curve at least 0.9, where 1 is the maximum). Particulars: HepG2 Attagene TRANS reporter, LXRa transactivation. Put shortly:
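In this multiplexed TRANS system, compounds act on HepG2 cells carrying GAL4-UAS reporter units and a receptor-GAL4 fusion for 24 h. Induced reporter RNA is amplified, fluorescently labelled and sized by capillary electrophoresis, with DMSO as baseline.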

The target in test [9] is Oxysterols receptor LXR-beta (Homo sapiens) (UniProt P55055). The test can be described thus: ATG_LXRb_TRANS: Attagene TRANS-FACTORIAL HepG2 Assay for human Liver X Receptor beta (LXRb) (AID 2282981; active means hit-call score of the fitted dose curve at least 0.9, where 1 is the maximum). The note with it: HepG2 Attagene TRANS GAL4-LXRb reporter, mRNA. The procedure, abridged:
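Transient transfection HepG2 (multiplexed RTUs, GAL4-UAS); NR-Gal4 chimera; 24 h exposure; RNA → RT-PCR → 6-FAM primer extension → HpaI → CE; increase vs DMSO.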

Test [10] addresses Transcriptional activator Myb (Homo sapiens) (UniProt P10242). In words: ATG_Myb_CIS: Attagene CIS-FACTORIAL HepG2 Assay for human Myeloblastosis (Myb) Proto-Oncogene Transcription Factor (AID 2282986). Particulars: HepG2 Attagene CIS-FACTORIAL Myb reporter transcription; actives raise or lower the signal. Put shortly:
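Transiently transfected HepG2 cells carrying a multiplexed cis-promoter reporter set report endogenous Myb activity after 24 h compound exposure. Reporter mRNA is read by RT-PCR with capillary electrophoresis of fluorescent products, fitted bidirectionally against DMSO.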

Test [11] deals with Nuclear respiratory factor 1 (Homo sapiens) (UniProt Q16656). The test can be described thus: ATG_NRF1_CIS: Attagene CIS-FACTORIAL HepG2 Assay for human Nuclear Respiratory Factor 1 (NRF1) Orphan Gene (AID 2282987). Particulars: HepG2 NRF1 cis-element reporter, Attagene multiplex; actives raise or lower the signal. Put shortly: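 HepG2 cells transiently transfected with multiple cis-regulated reporter units, exposed 24 h. Reporter mRNAs measured by RT-PCR, fluorescent labelling, HpaI digestion and capillary electrophoresis; bidirectional fitting against DMSO.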
Sequence of Nuclear respiratory factor 1 (Homo sapiens) (Q16656 whole entry, looked up): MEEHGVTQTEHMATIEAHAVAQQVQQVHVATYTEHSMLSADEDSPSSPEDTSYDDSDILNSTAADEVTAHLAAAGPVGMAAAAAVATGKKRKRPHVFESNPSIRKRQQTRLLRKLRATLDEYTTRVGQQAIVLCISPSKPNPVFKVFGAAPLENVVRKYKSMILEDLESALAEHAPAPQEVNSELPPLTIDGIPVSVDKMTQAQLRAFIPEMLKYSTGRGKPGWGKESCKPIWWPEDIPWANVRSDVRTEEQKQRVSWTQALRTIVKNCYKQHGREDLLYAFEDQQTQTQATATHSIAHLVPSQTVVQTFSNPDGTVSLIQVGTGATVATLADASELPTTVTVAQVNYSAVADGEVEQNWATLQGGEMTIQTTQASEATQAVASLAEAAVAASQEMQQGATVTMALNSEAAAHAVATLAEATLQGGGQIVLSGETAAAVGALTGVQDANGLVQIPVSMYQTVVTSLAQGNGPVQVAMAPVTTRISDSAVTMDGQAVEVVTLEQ

The target in test [12] is Estrogen receptor (Homo sapiens) (UniProt P03372). The test can be described thus: ATG_ERa_TRANS: Attagene TRANS-FACTORIAL HepG2 Assay for human Estrogen Receptor alpha (ERa) (AID 2282970; active means hit-call score of the fitted dose curve at least 0.9, where 1 is the maximum). The note with it: HepG2 Attagene TRANS ERa GAL4 reporter, mRNA. Put shortly: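 Multiplexed cell-based reporter format in HepG2: chimeric ERa-Gal4 protein drives GAL4-UAS reporter transcription. Fluorescent reporter mRNA quantified by capillary electrophoresis 24 hours after dosing; endpoint fitted as signal gain against DMSO.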
Sequence of Estrogen receptor (Homo sapiens) (P03372 whole entry, looked up, the tested form may be a part): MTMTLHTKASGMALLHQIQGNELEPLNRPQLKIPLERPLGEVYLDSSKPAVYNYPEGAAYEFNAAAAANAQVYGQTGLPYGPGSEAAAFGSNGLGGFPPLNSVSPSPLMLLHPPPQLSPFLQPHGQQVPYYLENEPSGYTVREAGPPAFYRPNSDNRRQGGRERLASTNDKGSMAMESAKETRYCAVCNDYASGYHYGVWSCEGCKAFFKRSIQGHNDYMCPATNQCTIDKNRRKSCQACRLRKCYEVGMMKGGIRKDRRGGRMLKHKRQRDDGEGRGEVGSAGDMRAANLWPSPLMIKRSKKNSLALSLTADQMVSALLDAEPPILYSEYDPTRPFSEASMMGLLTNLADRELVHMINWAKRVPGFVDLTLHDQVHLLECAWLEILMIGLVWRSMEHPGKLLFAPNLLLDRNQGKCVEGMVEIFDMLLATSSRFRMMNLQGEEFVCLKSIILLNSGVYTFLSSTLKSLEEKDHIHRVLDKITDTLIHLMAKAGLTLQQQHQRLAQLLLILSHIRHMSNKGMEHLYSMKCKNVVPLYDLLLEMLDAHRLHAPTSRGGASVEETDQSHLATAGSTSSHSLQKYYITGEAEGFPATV

Test [13] deals with Glucocorticoid receptor (Homo sapiens) (UniProt P04150). The test can be described thus: ATG_GR_TRANS: Attagene TRANS-FACTORIAL HepG2 Assay for human Glucocorticoid Receptor (GR) (AID 2282978; active means hit-call score of the fitted dose curve at least 0.9, where 1 is the maximum;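 further: activators score as hits since higher reporter transcript over DMSO is fitted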). Particulars: HepG2 Attagene TRANS GR reporter, mRNA transcription. Put shortly: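 HepG2 cells transiently transfected with GAL4-UAS reporter units and exogenous GR-Gal4 chimera, dosed 24 h. Reporter mRNA by RT-PCR, FAM labeling, HpaI digest and capillary electrophoresis; gain-of-signal fit versus DMSO.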
Sequence of Glucocorticoid receptor (Homo sapiens) (P04150 whole entry, looked up, the tested form may be a part): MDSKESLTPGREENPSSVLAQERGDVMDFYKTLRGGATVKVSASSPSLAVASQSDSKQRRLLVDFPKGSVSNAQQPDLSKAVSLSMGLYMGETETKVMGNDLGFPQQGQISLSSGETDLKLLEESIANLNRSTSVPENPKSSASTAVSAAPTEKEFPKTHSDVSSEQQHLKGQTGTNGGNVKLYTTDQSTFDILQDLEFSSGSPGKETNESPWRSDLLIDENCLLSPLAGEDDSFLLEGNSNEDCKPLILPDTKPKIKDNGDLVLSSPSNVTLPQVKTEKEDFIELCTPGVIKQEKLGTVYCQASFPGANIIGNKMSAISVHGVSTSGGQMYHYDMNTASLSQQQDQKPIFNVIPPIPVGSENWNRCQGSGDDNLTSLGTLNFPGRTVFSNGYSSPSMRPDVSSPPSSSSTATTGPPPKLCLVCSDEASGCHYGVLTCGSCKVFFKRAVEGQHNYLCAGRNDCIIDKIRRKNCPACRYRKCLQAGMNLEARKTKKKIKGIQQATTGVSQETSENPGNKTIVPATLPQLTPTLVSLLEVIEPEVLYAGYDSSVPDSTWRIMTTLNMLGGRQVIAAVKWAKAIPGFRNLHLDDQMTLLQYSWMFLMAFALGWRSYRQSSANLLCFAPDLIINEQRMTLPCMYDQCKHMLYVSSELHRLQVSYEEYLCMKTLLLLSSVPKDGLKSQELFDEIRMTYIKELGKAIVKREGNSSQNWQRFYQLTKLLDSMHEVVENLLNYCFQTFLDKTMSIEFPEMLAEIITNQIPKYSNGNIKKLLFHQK

The target in test [14] is Bile acid receptor (Homo sapiens) (UniProt Q96RI1). The test can be described thus: ATG_FXR_TRANS: Attagene TRANS-FACTORIAL HepG2 Assay for Farnesoid X Receptor (FXR) (AID 2282979; active means hit-call score of the fitted dose curve at least 0.9, where 1 is the maximum;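 further: hits raise reporter mRNA above DMSO so AC50 marks FXR activation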). Particulars: HepG2 Attagene TRANS FXR-GAL4 reporter transcription. Put shortly: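 After 24 h chemical treatment of transfected HepG2 cells, GAL4-UAS reporter transcripts driven by an exogenous FXR-GAL4 fusion were measured by RT-PCR and capillary electrophoresis. Increases over DMSO were fitted.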
Sequence of Bile acid receptor (Homo sapiens) (Q96RI1 whole entry, looked up, the tested form may be a part): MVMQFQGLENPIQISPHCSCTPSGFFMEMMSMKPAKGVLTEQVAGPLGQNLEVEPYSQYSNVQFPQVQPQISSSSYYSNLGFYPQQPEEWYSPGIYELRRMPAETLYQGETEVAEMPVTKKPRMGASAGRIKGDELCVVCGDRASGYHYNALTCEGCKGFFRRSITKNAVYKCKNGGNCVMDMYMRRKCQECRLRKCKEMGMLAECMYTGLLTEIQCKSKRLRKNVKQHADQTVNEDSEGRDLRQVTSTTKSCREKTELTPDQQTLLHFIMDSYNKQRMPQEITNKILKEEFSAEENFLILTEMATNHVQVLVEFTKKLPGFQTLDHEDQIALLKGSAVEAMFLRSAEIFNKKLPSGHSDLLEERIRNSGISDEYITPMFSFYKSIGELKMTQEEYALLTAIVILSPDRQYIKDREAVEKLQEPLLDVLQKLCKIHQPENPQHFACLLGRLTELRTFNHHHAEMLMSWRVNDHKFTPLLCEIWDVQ

In test [15] the target is Nuclear receptor subfamily 4 group A member 2 (Homo sapiens) (UniProt P43354). The test can be described thus: ATG_NURR1_TRANS: Attagene TRANS-FACTORIAL HepG2 Assay for human Nuclear Receptor Related Protein 1 (NURR1) (AID 2282985; active means hit-call score of the fitted dose curve at least 0.9, where 1 is the maximum). The note with it: HepG2 Attagene TRANS reporter, mRNA readout. The procedure, abridged:
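Transient transfection of HepG2, human liver cells, with multiple GAL4-UAS reporter transcription units. Cells dosed 24 h, RNA isolated, reverse-transcribed, PCR-amplified, FAM-labelled, HpaI-digested, sized by capillary electrophoresis. DMSO served as negative control.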

Test [16] in a line: ATG_M_06_TRANS: Attagene TRANS-FACTORIAL HepG2 Assay for M06 Transcription Factor (Internal Marker) (AID 2282983; active means hit-call score of the fitted dose curve at least 0.9, where 1 is the maximum;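 further: reporter transcript level by RT-PCR then capillary electrophoresis fluorescence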). Particulars: HepG2 Attagene TRANS M06 internal marker reporter. Put shortly:
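Internal-marker background readout from a multiplexed TRANS reporter system in HepG2; 24 h dosing; mRNA induction quantified by RT-PCR plus capillary electrophoresis fluorescence; DMSO as negative control and baseline.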

Test [17] can be described thus: ATG_M_32_TRANS: Attagene TRANS-FACTORIAL HepG2 Assay for M32 Transcription Factor (Internal Marker) (AID 2282984; active means hit-call score of the fitted dose curve at least 0.9, where 1 is the maximum;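 further: transcript level of a background control reporter unit measured by RT-PCR and capillary electrophoresis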). The note with it: HepG2 Attagene TRANS M32 internal marker reporter. The procedure, abridged:
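Measures reporter mRNA induction in human HepG2 liver cells after 24 h chemical treatment. Transcripts from transiently transfected GAL4-UAS reporter units are amplified, fluorescently labelled and sized by capillary electrophoresis; gain of signal relative to DMSO.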

Test [18] has as its target Estrogen-related receptor gamma (Homo sapiens) (UniProt P62508). The test can be described thus: ATG_ERRg_TRANS: Attagene TRANS-FACTORIAL HepG2 Assay for human Estrogen-Related Receptor gamma (ERRg) (AID 2282977; active means hit-call score of the fitted dose curve at least 0.9, where 1 is the maximum;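 further: hits increase reporter signal over DMSO so potencies reflect activators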). Particulars: HepG2 Attagene TRANS reporter, ERRg transactivation. The procedure, abridged: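 HepG2 cells transiently transfected with multiplexed GAL4-UAS reporter units driven by chimeric NR-Gal4 proteins; 24 h exposure. Reporter mRNA quantified by RT-PCR, fluorescent labelling, HpaI digestion and capillary electrophoresis; gain of signal vs DMSO.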

The target of test [19] is Hepatocyte nuclear factor 4-alpha (Homo sapiens) (UniProt P41235). The test can be described thus: ATG_HNF4a_TRANS: Attagene TRANS-FACTORIAL HepG2 Assay for human Hepatocyte Nuclear Factor 4 alpha (HNF4a) (AID 2282982; active means hit-call score of the fitted dose curve at least 0.9, where 1 is the maximum). The note with it: HepG2 HNF4a transactivation reporter, mRNA readout. The procedure, abridged:
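Readout is fluorescent reporter-transcript fragments resolved by capillary electrophoresis after RT-PCR from HepG2 cells dosed for 24 h. Cells carried transfected GAL4-UAS reporter constructs measuring exogenous NR-GAL4 chimera activity; DMSO served as baseline.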

Sequence of X-box-binding protein 1 (Homo sapiens) (P17861 whole entry, looked up, the tested form may be a part): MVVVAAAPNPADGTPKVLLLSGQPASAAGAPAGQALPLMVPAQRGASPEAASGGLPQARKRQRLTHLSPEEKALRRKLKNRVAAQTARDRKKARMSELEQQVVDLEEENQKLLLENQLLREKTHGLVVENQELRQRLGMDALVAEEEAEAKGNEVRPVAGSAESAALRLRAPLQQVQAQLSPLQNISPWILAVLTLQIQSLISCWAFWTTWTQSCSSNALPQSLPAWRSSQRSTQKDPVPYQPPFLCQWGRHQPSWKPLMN
Sequence of Oxysterols receptor LXR-beta (Homo sapiens) (P55055 whole entry, looked up, the tested form may be a part): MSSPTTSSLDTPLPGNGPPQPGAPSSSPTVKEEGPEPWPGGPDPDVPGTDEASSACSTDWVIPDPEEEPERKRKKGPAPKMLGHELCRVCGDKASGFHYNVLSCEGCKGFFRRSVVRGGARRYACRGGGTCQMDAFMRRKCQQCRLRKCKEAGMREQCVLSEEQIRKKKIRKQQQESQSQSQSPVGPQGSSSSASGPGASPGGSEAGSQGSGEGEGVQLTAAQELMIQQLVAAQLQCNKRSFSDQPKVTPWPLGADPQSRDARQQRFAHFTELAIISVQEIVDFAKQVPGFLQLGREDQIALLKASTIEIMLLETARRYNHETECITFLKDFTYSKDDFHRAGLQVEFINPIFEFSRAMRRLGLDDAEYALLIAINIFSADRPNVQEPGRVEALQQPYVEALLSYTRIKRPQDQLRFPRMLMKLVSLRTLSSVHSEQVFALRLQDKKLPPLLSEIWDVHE
Sequence of Oxysterols receptor LXR-alpha (Homo sapiens) (Q13133 whole entry, looked up, the tested form may be a part): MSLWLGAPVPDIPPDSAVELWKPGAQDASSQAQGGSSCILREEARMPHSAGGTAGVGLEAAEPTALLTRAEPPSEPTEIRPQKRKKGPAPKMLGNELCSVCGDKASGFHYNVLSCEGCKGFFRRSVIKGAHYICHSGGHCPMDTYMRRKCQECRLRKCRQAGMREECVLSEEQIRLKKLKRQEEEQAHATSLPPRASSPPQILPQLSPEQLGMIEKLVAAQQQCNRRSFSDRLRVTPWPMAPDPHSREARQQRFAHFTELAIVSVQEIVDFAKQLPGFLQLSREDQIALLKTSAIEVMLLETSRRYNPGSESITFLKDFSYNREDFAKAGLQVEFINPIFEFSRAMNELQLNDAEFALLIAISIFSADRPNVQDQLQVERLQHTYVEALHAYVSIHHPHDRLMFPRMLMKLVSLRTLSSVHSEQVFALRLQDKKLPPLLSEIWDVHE
Sequence of Transcriptional activator Myb (Homo sapiens) (P10242 whole entry, looked up): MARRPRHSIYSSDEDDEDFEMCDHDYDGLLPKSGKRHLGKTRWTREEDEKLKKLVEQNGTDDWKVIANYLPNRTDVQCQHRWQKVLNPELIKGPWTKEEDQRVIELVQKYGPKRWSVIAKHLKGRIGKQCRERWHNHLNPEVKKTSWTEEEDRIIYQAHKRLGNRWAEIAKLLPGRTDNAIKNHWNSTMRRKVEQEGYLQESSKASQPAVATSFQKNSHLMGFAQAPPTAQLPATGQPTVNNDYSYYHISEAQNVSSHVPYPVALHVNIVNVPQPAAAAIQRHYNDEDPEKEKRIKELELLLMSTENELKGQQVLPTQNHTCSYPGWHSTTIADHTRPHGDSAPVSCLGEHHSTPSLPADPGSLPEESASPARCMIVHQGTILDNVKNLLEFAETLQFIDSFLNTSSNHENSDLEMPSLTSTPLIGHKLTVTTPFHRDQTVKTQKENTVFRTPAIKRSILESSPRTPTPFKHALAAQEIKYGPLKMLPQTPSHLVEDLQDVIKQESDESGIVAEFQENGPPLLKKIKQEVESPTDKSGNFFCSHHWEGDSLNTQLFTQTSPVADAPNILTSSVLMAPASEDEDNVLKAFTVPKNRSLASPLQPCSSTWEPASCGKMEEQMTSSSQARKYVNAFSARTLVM

As to `CC(C)(C)c1cc(CCC(=O)NN)cc(C(C)(C)C)c1O`, the result in test [1], in test [2], in test [3], in test [4], in test [5] and in [6] was inactive. For the same molecule, the molecule was classed as inactive in [7], in test [8], in test [9], in [10] and in test [11].
Consider `CC(=O)O[C@]1(C(C)=O)CC[C@H]2[C@@H]3C[C@H](C)C4=CC(=O)CC[C@]4(C)[C@H]3CC[C@@]21C`, for which the molecule was classed as inactive in [1], in test [2], in test [12], in test [5], in [14] and in test [8]. The outcome in test [9] and in [11] was inactive. The AC50 is 17.1 µM (active) in test [3], 0.354 µM (active) in test [13] and 16.8 µM (active) in [15].
In the case of `Cc1ccc2n[nH]nc2c1`, the outcome in test [1], in test [2], in test [3], in test [12], in [5] and in [13] was inactive. The result in test [16], in [17], in [10] and in [11] was inactive.
Consider `C=CC(=O)OCCn1c(=O)n(CCOC(=O)C=C)c(=O)n(CCOC(=O)C=C)c1=O`, for which the result in test [1], in [2], in test [4], in test [18], in test [13] and in [14] was inactive. For the same molecule, the call in [9], in test [19], in [16], in [17], in test [10] and in [11] was inactive. Further, the AC50 in test [3] was 4.16 µM (active); in [5], 8.6 µM (active).
`CCCCCCCCCC=O`: the outcome in test [1], in [2], in test [3], in test [12], in test [5] and in [8] was inactive. Also, the molecule was called inactive in test [15], in test [10] and in test [11].
Take `CCN(CC)CCOC(=O)c1ccc(N)cc1`: the molecule was classed as inactive in test [1], in test [2], in test [3], in test [4], in [5] and in test [6]. The molecule was classed as inactive in test [7], in test [8], in [17], in [10] and in test [11].
